From PubChem BioAssay AID2634 (National Center for Advancing Translational Sciences (NCATS), 2010)
Records with an inconclusive call do not appear. Unmarked numbers belong to inactive results. The source made the active and inactive calls.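 The calls were made as follows: active = compounds whose potency, the dose giving half inhibition, is below 20 µM; inconclusive = compounds meeting neither the active nor the inactive rule; inactive = potency over 20 µM or below 50% inhibition when unfitted.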

Each compound was assayed against Integrin alpha-IIb (Homo sapiens) (UniProt P08514) (assay: Platelet Adhesion Secondary Assay for Inhibitors of Platelet Integrin alphallb-beta3). Details: human platelet adhesion to fibrinogen, calcein fluorescence; inhibition: at 30 µM, stronger effect = higher value.
Excerpt: NIH Molecular Libraries Probe Production Network [MLPCN] NIH Chemical Genomics Center [NCGC] MLPCN Grant: 1 R03 MH083257-01 Assay Provider: Barry Coller, Rockefeller University NCGC Assay Overview: The alphaIIbbeta3 receptor plays a vital role in hemostasis and thrombosis, where receptor deficiency causes the hemorrhagic disorder, Glanzmann thrombasthenia, and uncontrolled receptor activation causes thrombosis and blood vessel occlusion. Small molecule inhibitors of alphaIIbbeta3, tirofiban and eptifibatide, have undesirable side effects thought to arise from conformational changes in alphaIIbbeta3. These changes transiently activate the receptor to cause spontaneous platelet aggregation and thrombus formation. […] This secondary assay measures the binding of human plates to fibrinogen, an extracellular matrix protein (Blue et al., 2008). Platelets were loaded with a fluorescent dye, calcein, and added to fibrinogen-coated plates. Following incubation, unbound platelets were removed by washing and bound platelets were detected by measuring fluorescence intensity. Inhibitors of alphaIIbbeta3 block platelet binding to fibrinogen and result in a decrease in fluorescence intensity.
NCGC Assay Protocol Summary: Human fibrinogen (50 ug/mL) in Tris/saline (100 mM NaCl, 50 mM Tris/HCl, pH 7.4; American Diagnostica, Stamford, CT) was added to black, clear-bottom, untreated polystyrene, nonsterile 384-well microtiter plate wells (Corning no. 3711; Acton, MA) using a peristaltic microplate dispenser (WellMate; Matrix, Hudson, NH). After incubating at 22 C for 1 hour, plates were washed 4 times with Tris/saline using an automated plate washer (ELX405; Bio-Tek, Winooski, VT), and wells were then blocked with HBMT (138 mM NaCl, 12 mM NaHCO3, 10 mM HEPES, 2.7 mM KCl, 0.4 mM NaH2PO4, 0.1% glucose, 0.35% BSA, pH 7.4) for at least 1 hour. After 2 additional washes, 15 uL HBMT was allowed to remain in each well. Compounds were added to the wells with a liquid handling robot (MiniTrak V; PerkinElmer, Wellesley, MA) using a pin tool (VP Scientific, San Diego, CA) that added 0.1 uL compound in DMSO. Fifteen microliters 5E11/L calcein-labeled platelets were then added (2.5E11/L final concentration). After 1 hour of adhesion, wells were washed 4 times with HBMT-CaCl2/MgCl2 and the plates were read by an Envision (Perkin Elmer) to detect calcein fluorescence (490 nm excitation and 515 nm emission). Positive controls consisted of wells containing platelets without compounds. Negative controls were wells containing platelets and known inhibitors of alphaIIbbeta3, including mAbs 7E3 and 10E5, and EDTA. Reference Blue R, Murcia M, Karan C, Jirouskova M, and Coller BS. Application of high-throughput screening to identify a novel alphaIIb-specific small- molecule inhibitor of alphaIIbbeta3-mediated platelet interaction with fibrinogen. Blood. 2008, 111(3):1248-56

Chain of Integrin alpha-IIb (Homo sapiens) (P08514 whole entry, looked up): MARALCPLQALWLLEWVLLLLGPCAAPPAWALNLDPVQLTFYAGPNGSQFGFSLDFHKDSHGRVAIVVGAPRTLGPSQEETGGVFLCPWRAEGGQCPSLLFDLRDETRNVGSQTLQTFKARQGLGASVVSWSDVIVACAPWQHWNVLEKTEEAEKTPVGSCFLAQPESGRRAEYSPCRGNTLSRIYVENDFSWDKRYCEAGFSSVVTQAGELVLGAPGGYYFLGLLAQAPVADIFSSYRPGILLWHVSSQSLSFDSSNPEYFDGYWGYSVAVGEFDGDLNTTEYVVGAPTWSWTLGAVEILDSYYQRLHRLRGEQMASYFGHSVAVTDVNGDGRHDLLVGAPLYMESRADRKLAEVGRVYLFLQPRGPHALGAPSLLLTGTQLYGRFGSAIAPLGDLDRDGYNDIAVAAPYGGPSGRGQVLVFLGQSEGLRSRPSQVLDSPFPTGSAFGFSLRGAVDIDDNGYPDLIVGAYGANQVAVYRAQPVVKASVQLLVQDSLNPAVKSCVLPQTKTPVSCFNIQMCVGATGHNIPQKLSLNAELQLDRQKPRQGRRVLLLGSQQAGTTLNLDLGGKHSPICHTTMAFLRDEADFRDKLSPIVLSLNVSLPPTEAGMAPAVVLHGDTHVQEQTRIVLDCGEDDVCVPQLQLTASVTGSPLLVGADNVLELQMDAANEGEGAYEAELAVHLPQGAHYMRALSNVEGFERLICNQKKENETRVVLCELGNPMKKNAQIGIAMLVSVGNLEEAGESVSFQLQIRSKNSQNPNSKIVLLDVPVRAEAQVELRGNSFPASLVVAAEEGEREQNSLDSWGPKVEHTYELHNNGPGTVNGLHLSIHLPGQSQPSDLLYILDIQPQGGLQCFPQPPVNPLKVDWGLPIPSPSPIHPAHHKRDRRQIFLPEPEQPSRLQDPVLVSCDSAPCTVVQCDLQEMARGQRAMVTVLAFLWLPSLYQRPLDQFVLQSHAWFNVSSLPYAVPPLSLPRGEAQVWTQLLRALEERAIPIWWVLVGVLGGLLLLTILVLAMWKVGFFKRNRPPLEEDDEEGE

SMILES | inhibition | Potency
CCc1nn2c(=O)cc(NC3CNC3)nc2s1 | 23% | 
O=C(O)c1cccc(-c2cccc(-c3nn4c(=O)cc(N5CCNCC5)nc4s3)c2)c1 |  | 460 nM (active)
NC(=O)c1ccc(-c2cccc(-c3nn4c(=O)cc(N5CCNCC5)nc4s3)c2)cc1 |  | 855 nM (active)
Nc1ncc(-c2cccc(-c3nn4c(=O)cc(N5CCNCC5)nc4s3)c2)cn1 |  | 3500 nM (active)
CCc1nn2c(=O)cc(-c3ccncc3)nc2s1 | 25% | 
CCc1nn2c(=O)cc(N3C(C)CNCC3C)nc2s1 (stereo not given) | 27% | 
O=C(O)c1cc(-c2cccc(-c3nn4c(=O)cc(N5CCNCC5)nc4s3)c2)cs1 |  | 2400 nM (active)
Cc1noc(C)c1-c1cccc(-c2nn3c(=O)cc(N4CCNCC4)nc3s2)c1 | 26% | 
CNCC(=O)Nc1cccc(-c2nn3c(=O)cc(N4CCNCC4)nc3s2)c1 | 24% | 
O=C(O)c1ccc(-c2nn3c(=O)cc(N4CCNCC4)nc3s2)cc1 | 48% | 
COCc1nn2c(=O)cc(N3CCNCC3)nc2s1 | 18% | 
CC(C)(C)c1nn2c(=O)cc(N3CCNCC3)nc2s1 | 21% | 
NCC(=O)Nc1cccc(-c2nn3c(=O)cc(N4CCNCC4)nc3s2)c1 |  | 1100 nM (active)
C[C@H](N)C(=O)Nc1cccc(-c2nn3c(=O)cc(N4CCNCC4)nc3s2)c1 |  | 8200 nM (active)
O=C(Nc1cccc(-c2nn3c(=O)cc(N4CCNCC4)nc3s2)c1)c1ccon1 | 32% | 
